Results published in PubChem BioAssay AID1255 (The Scripps Research Institute Molecular Screening Center, 2008).
In all, about 1,200 compounds went through this assay and about 330 (28%) were called active. Cut-off read from the data, not from the text of the source: active = inhibition above about 17%; inactive = the rest. Not all results are given here.

Each molecule was assayed against Neuropeptide Y receptor type 2 (Homo sapiens) (UniProt P49146) (assay: NPY-Y2 receptor antagonists, selectivity check, confirmation, counter-screen for NPY-Y1 antagonist project, HEK293-CNG cells, membrane potential fluorescence, triplicate (AID 1255;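 note: 0% = DMSO with agonist challenge and 100% = reference antagonist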)). Conditions: antagonism, at 3.6 µM, hits give high values, cells given NPY, then isoproterenol.
Neuropeptide Y receptor type 2 (Homo sapiens), sequence (P49146 whole entry, looked up): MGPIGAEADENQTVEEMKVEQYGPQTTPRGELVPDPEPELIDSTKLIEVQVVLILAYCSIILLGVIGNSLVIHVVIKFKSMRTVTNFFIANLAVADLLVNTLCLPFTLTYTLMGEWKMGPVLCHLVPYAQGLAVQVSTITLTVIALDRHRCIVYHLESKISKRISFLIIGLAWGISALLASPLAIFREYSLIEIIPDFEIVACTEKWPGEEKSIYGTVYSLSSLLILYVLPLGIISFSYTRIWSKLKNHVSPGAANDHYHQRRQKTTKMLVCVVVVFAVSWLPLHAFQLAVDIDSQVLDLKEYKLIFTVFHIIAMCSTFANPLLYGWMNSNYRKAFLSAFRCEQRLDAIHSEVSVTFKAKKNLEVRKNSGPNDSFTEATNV
For `Clc1ccccc1-c1cc(COc2ccc3ccccc3c2)no1`, the inhibition was 18.4% (active). `CCOC(=O)CSc1nc2c(sc(=S)n2CCc2ccccc2)c(=O)n1Cc1ccco1` was tested, and the inhibition was 14.4% (inactive). In the case of `CC(C)Cn1cnc2c1c(=O)n(CC(O)c1ccccc1)c(=O)n2CC(C)C` (stereo not drawn), the inhibition is reported as -0.53% (inactive). In the case of `COc1ccc(C2Nc3ccccc3C(=O)N2Cc2ccccc2)cc1Cn1nnc2ccccc21` (stereo not drawn), the inhibition is reported as 8.37% (inactive). With `CC(C)(C)NCc1cc(Br)ccc1OC1CCCC1` the inhibition was 10.4% (inactive). With `NC(N)=N/N=C/c1ccc(OCc2ccc(Cl)cc2Cl)cc1` the inhibition was 30.3% (active). For `CCCOC(=O)c1[nH]c2c(c1C)C(=O)CC(c1cccs1)C2` (stereo not drawn), the inhibition was 16.7% (inactive). With `O=C(CSc1nnnn1C1CCCC1)Nc1ccc2c(c1)OCCO2` the inhibition was 7.69% (inactive). With `CCCOc1ccc2c3c(c(=O)oc2c1OCCC)CCC3` the inhibition was 15.6% (inactive). `COC(=O)C1=C(Nc2ccc(C)cc2)C=C(C)C(C(=O)OC)C1c1ccc(F)cc1` (stereo not drawn) was tested, and the inhibition was 15.2% (inactive). For `CCCCCCC(=O)Nc1nc(C)c(-c2csc(Nc3cccc(OC)c3)n2)s1`, the inhibition was 2.61% (inactive). With `COc1ccc(-c2[nH]nc(-c3ccccc3)c2-c2nc3ccccc3[nH]2)cc1` the inhibition was 17% (inactive). `CCOC(=O)c1nn(-c2cccc(C)c2)cc1C(=O)c1ccccc1` was tested, and the inhibition was 6.78% (inactive). For `O=C(c1cc(-c2ccc(O)cc2)on1)N1CCCc2ccccc21`, the inhibition was 2.92% (inactive). `Cc1ccc(/C=N/NC(=O)COc2ccccc2-c2ccccc2)cc1` was tested, and the inhibition was 28.1% (active). For `Cc1ccc(SCCC(=O)OCC(=O)Nc2ncc(Cl)cc2Cl)cc1`, the inhibition was 5.65% (inactive). In the case of `Oc1ccc(-c2[nH]ncc2-c2nc3ccccc3s2)c(O)c1`, the inhibition is reported as 3.58% (inactive). `C/C(=N\NC(=S)NCc1ccccc1)c1ccc(Cl)cc1` was tested, and the inhibition was 5.13% (inactive). With `CC(Nc1nc(N2CCN(CCO)CC2)nc2ccccc12)c1ccccc1` (stereo not drawn) the inhibition was 10.1% (inactive). For `COC(=O)c1ccc(C(NC(=O)OCc2ccccc2)/C(C)=C/[C@@H](C)C(=O)NCc2ccc(OC)c(OC)c2)cc1` (stereo partly drawn), the inhibition was 12.9% (inactive). With `COc1ccc(C(=O)CSc2nnc(COc3ccccc3)n2Cc2ccco2)cc1` the inhibition was 6.65% (inactive). `Cc1nc(-c2ccccc2)sc1C(=O)/C=C/c1ccccc1` was tested, and the inhibition was 16.5% (inactive). `COc1ccc(CCN(C(=O)COc2ccccc2)c2nc(-c3ccccc3)cs2)cc1OC` was tested, and the inhibition was 17.3% (active). In the case of `CCOC1CCCCC1NS(=O)(=O)c1ccc(Cl)cc1` (stereo not drawn), the inhibition is reported as 1.15% (inactive). With `CCOC(=O)N1CCN(S(=O)(=O)c2ccc(C(=O)Nc3ccc(F)cc3F)cc2)CC1` the inhibition was 10.3% (inactive). For `c1ccc2c(NC3C4CC5CC(C4)CC3C5)nc(N3CCOCC3)nc2c1` (stereo not drawn), the inhibition was 30.1% (active). With `Cc1ccc(C(=O)C[n+]2cc(-c3ccccc3)n3c2CCCCC3)cc1` the inhibition was 14.5% (inactive). In the case of `COc1ccccc1C1C2=C(COC2=O)Nc2cc3c(cc21)OCO3` (stereo not drawn), the inhibition is reported as 10.6% (inactive). With `COC(=O)c1ccc(COC(=O)c2c(C)nn(Cc3ccccc3Cl)c2Cl)o1` the inhibition was 8.24% (inactive). `Cc1ccc(C(=O)N/C(=C/c2ccc(-c3cccc([N+](=O)[O-])c3)o2)C(=O)NCCCN(C)C)cc1` was tested, and the inhibition was 13.8% (inactive). For `O=S(=O)(O)c1nc2ccccc2n1Cc1ccc(Cl)cc1`, the inhibition was 5.74% (inactive). With `Cc1cc(C(C)(C)C)oc1C(=O)N(CC(=O)NC1CCCC1)Cc1ccc(Cl)cc1` the inhibition was 19.8% (active). With `CC(Oc1ccc2ccccc2c1)C(=O)NNC(=S)NC(=O)c1ccco1` (stereo not drawn) the inhibition was 10.2% (inactive). `CCCCn1nc(C(=O)N2CCc3ccccc32)c2ccccc2c1=O` was tested, and the inhibition was 3.7% (inactive). In the case of `OC(COCCC12CC3CC(CC(C3)C1)C2)CN1CCCCC1` (stereo not drawn), the inhibition is reported as 12.7% (inactive). `CCc1ccc(CNC(=O)C2CCCN(c3nc4ccccc4o3)C2)cc1` (stereo not drawn) was tested, and the inhibition was 11% (inactive). For `Cc1ccc2nc(-c3ccccn3)cc(C(=O)Nc3ccc4c(c3)OCO4)c2c1`, the inhibition was 25.5% (active). `COc1ccc(C(c2nnnn2C2CCCCC2)N2CCN(c3ccccc3F)CC2)cc1` (stereo not drawn) was tested, and the inhibition was 10.2% (inactive). For `COc1cccc(CNCCc2c[nH]c3ccccc23)c1OCc1ccccc1F`, the inhibition was 16.7% (inactive). For `COc1ccccc1N1CCN(C(=O)CN(Cc2ccc(Cl)cc2)S(C)(=O)=O)CC1`, the inhibition was 3.69% (inactive). For `CS(=O)(=O)N1CCCC(C(=O)N2CCOCC2)C1` (stereo not drawn), the inhibition was 0.64% (inactive). In the case of `CC(=O)N1CC(C)c2scc(C)[n+]2-c2ccccc21` (stereo not drawn), the inhibition is reported as 3.05% (inactive). In the case of `CCCCc1c(O)nc2n(c1=O)CCS2`, the inhibition is reported as 2.74% (inactive). With `O=C(/C=C/c1ccco1)Nc1cccc(-c2nc3ccccc3[nH]2)c1` the inhibition was 7.24% (inactive). With `CCCC(=O)Nc1nc2ccc(NC(=O)c3c(F)c(F)c(OC)c(F)c3F)cc2s1` the inhibition was 11.5% (inactive). In the case of `Cc1ccc(Cn2c(NC(=O)c3ccco3)nc3ccccc32)cc1`, the inhibition is reported as 24.2% (active). `CCC(=O)c1c[nH]c(C(=O)NCC2CCCO2)c1` (stereo not drawn) was tested, and the inhibition was 2.61% (inactive). For `c1ccc(-c2ccccc2OCCN2CCCCC2)cc1`, the inhibition was 6.63% (inactive). With `O=C1c2cccnc2C(Nc2ccc(S(=O)(=O)N3CCCCCC3)cc2)N1Cc1ccccc1` (stereo not drawn) the inhibition was 2.58% (inactive). `CCCSc1nc(NCc2ccco2)c2c3c(sc2n1)COC(C)(CC)C3` (stereo not drawn) was tested, and the inhibition was 12.4% (inactive). `Cc1ccccc1Nc1scc(-c2ccc(Br)cc2)[n+]1-c1ccccc1C` was tested, and the inhibition was 12.3% (inactive). For `CC1CN(CCCOc2ccccc2-c2ccccc2)CC(C)O1` (stereo not drawn), the inhibition was 6.39% (inactive). In the case of `CC(=O)OC(C)C[N+](C)(C)C` (stereo not drawn), the inhibition is reported as 12.9% (inactive). With `Cc1cc(C)c2[nH]c(=O)c(CN(Cc3ccccc3)C(=S)NCCCN(C)C)cc2c1` the inhibition was 26.7% (active). For `O=C(NCCCN1CCOCC1)c1cnn2c(-c3ccccc3)cc(-c3ccccc3)nc12`, the inhibition was 18.8% (active). In the case of `COc1cc2c(C(=O)N3CCN(C)CC3)c(CSc3ccccc3)n(C)c2cc1Br`, the inhibition is reported as 19.6% (active). In the case of `O=C(CSc1nc2cc3c(cc2c(=O)n1CCC1=CCCCC1)OCO3)NCc1ccco1`, the inhibition is reported as 2.11% (inactive). For `Cc1ccc(-c2cc(C(=O)N3CCc4ccccc4C3)no2)cc1`, the inhibition was 12.8% (inactive). With `CCCCCCCCn1c2c(c(=N)c3c1CCC3)CCCC2` the inhibition was 44.6% (active). For `O=C(NCCc1ccc2c(c1)OCCO2)c1cc2ccccc2o1`, the inhibition was 14.6% (inactive). With `OCC1(CCc2ccccc2)CCN(Cc2ccc3nsnc3c2)CC1` the inhibition was 9.39% (inactive). `CCN1CCN(CCNC(=O)c2ccc(/C=C3/Sc4ccccc4N(Cc4cccc(C)c4)C3=O)cc2)CC1` was tested, and the inhibition was 27% (active). `CCS(=O)(=O)n1nc(-c2ccccc2)nc1SCc1ccccc1` was tested, and the inhibition was 13.4% (inactive). For `O=C(Cc1cccs1)N(CC1CCCO1)C1(C(=O)NC2CCCCC2)CCCCC1` (stereo not drawn), the inhibition was 11.1% (inactive). For `O=C(CN1CCN(c2ncc(C(F)(F)F)cc2Cl)CC1)Nc1ccc2c(c1)OCO2`, the inhibition was 18.4% (active). With `CN(C)CCCCCN(C)Cc1cc2ccccc2o1` the inhibition was 14.4% (inactive). `Cc1ccc(N2C(=O)C3N=NN(CC(=O)N4N=C(c5cccc6ccccc56)CC4c4ccccc4)C3C2=O)cc1` (stereo not drawn) was tested, and the inhibition was 5.5% (inactive). With `Fc1ccc(-c2nnc(CSc3nnc(-c4ccc5c(c4)OCO5)o3)o2)cc1` the inhibition was 9.04% (inactive).
